Data: the supplement of paper PMC8728848
Only a selection was taken, and the strongest signals are over-represented in it overall.

Legend:
Assay in all cases: glycan array binding signal (z-score within array); higher = stronger binding
Conditions in all cases: glycan notation: IUPAC condensed, linker removed
[1] = molecular target: Fuc(a1-2)Gal(b1-3)GlcNAc(b1-2)Man(a1-3)[Fuc(a1-2)Gal(b1-3)GlcNAc(b1-2)Man(a1-6)]Man(b1-4)GlcNAc(b1-4)GlcNAc
Procedure, shortened: (§1)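 Arrays were curated from the Consortium for Functional Glycomics database, 3228 in total, and kept only where the protein sequence was available. Binding is expressed as a within-array Z-score. This score was averaged across arrays of the same protein sequence at different concentrations or buffers and across linkers, and negative values can be read as non-binding.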

[2] = molecular target: Fuc(a1-2)Gal(b1-4)GlcNAc
Procedure, shortened: as §1

[3] = molecular target: Fuc(a1-2)Gal(b1-4)GlcNAc(b1-2)[Fuc(a1-2)Gal(b1-4)GlcNAc(b1-4)]Man(a1-3)[Fuc(a1-2)Gal(b1-4)GlcNAc(b1-2)Man(a1-6)]Man(b1-4)GlcNAc(b1-4)GlcNAc
Procedure, shortened: as §1

[4] = molecular target: Fuc(a1-2)Gal(b1-4)GlcNAc(b1-3)Gal(b1-4)GlcNAc
Procedure, shortened: as §1

[5] = molecular target: Fuc(a1-2)Gal(b1-4)[Fuc(a1-3)]GlcNAc
Procedure, shortened: as §1

[6] = molecular target: Fuc(a1-2)[Gal(a1-3)]Gal(b1-3)GlcNAc(b1-3)GalNAc
Procedure, shortened: as §1

[7] = molecular target: Fuc(a1-2)[Gal(a1-3)]Gal(b1-4)GlcNAc(b1-3)[Fuc(a1-2)[Gal(a1-3)]Gal(b1-4)GlcNAc(b1-6)]GalNAc
Procedure, shortened: as §1

[8] = molecular target: Fuc(a1-2)[Gal(a1-3)]Gal(b1-4)[Fuc(a1-3)]GlcNAc(b1-3)GalNAc
Procedure, shortened: as §1

[9] = molecular target: Fuc(a1-2)[GalNAc(a1-3)]Gal(b1-3)GlcNAc
Procedure, shortened: as §1

[10] = molecular target: Fuc(a1-2)[GalNAc(a1-3)]Gal(b1-4)GlcNAc(b1-3)Gal(b1-4)GlcNAc
Procedure, shortened: as §1

[11] = molecular target: Fuc(b1-3)GlcNAc
Procedure, shortened: as §1

[12] = molecular target: Gal(a1-3)Gal(b1-4)GlcNAc(b1-2)Man(a1-3)[Gal(a1-3)Gal(b1-4)GlcNAc(b1-2)Man(a1-6)]Man(b1-4)GlcNAc(b1-4)GlcNAc
Procedure, shortened: as §1

[13] = molecular target: Gal(b1-2)Gal
Procedure, shortened: as §1

[14] = molecular target: Gal(b1-3)Gal(b1-4)GlcNAc
Procedure, shortened: as §1

[15] = molecular target: Gal(b1-3)Gal(b1-4)GlcNAc(b1-2)Man(a1-3)[Gal(b1-3)Gal(b1-4)GlcNAc(b1-2)Man(a1-6)]Man(b1-4)GlcNAc(b1-4)GlcNAc
Procedure, shortened: as §1

[16] = molecular target: Gal(b1-3)GlcNAc
Procedure, shortened: as §1

[17] = molecular target: Gal(b1-3)GlcNAc(b1-3)GalNAc
Procedure, shortened: as §1

[18] = molecular target: Gal(b1-3)GlcNAc6S
Procedure, shortened: as §1

[19] = molecular target: Gal(b1-3)[Neu5Ac(a2-6)]GalNAc
Procedure, shortened: as §1

[20] = molecular target: Gal(b1-4)GalNAc(b1-3)[Fuc(a1-2)]Gal(b1-4)GlcNAc
Procedure, shortened: as §1

[21] = molecular target: Gal(b1-4)GlcNAc(b1-2)Man(a1-6)Man(b1-4)GlcNAc(b1-4)GlcNAc
Procedure, shortened: as §1

[22] = molecular target: Gal(b1-4)GlcNAc(b1-2)Man(a1-6)[GlcNAc(b1-2)Man(a1-3)]Man(b1-4)GlcNAc(b1-4)GlcNAc
Procedure, shortened: as §1

[23] = molecular target: Gal(b1-4)GlcNAc(b1-3)Gal(b1-4)Glc
Procedure, shortened: as §1

[24] = molecular target: Gal(b1-4)GlcNAc(b1-3)Gal(b1-4)GlcNAc(b1-3)Gal(b1-4)GlcNAc(b1-3)Gal(b1-4)GlcNAc(b1-2)Man(a1-3)[Gal(b1-4)GlcNAc(b1-3)Gal(b1-4)GlcNAc(b1-3)Gal(b1-4)GlcNAc(b1-3)Gal(b1-4)GlcNAc(b1-2)Man(a1-6)]Man(b1-4)GlcNAc(b1-4)[Fuc(a1-6)]GlcNAc
Procedure, shortened: as §1

[25] = molecular target: Gal(b1-4)GlcNAc(b1-3)Gal(b1-4)GlcNAc(b1-3)Gal(b1-4)GlcNAc(b1-3)Gal(b1-4)GlcNAc(b1-3)Gal(b1-4)GlcNAc(b1-3)Gal(b1-4)GlcNAc(b1-2)Man(a1-3)[Gal(b1-4)GlcNAc(b1-3)Gal(b1-4)GlcNAc(b1-3)Gal(b1-4)GlcNAc(b1-3)Gal(b1-4)GlcNAc(b1-3)Gal(b1-4)GlcNAc(b1-3)Gal(b1-4)GlcNAc(b1-2)Man(a1-6)]Man(b1-4)GlcNAc(b1-4)GlcNAc
Procedure, shortened: as §1

[26] = molecular target: Gal(b1-4)GlcNAc(b1-3)Gal(b1-4)GlcNAc(b1-3)GalNAc
Procedure, shortened: as §1

[27] = molecular target: Gal(b1-4)GlcNAc(b1-3)Gal(b1-4)GlcNAc(b1-3)[Gal(b1-4)GlcNAc(b1-3)Gal(b1-4)GlcNAc(b1-6)]GalNAc
Procedure, shortened: as §1

[28] = molecular target: Gal(b1-4)GlcNAc(b1-3)[Gal(b1-4)GlcNAc(b1-6)]GalNAc
Procedure, shortened: as §1

[29] = molecular target: Gal(b1-4)GlcNAc6P
Procedure, shortened: as §1

B1: AAL (Agrocybe aegerita), Q6WY08 (protein)
chain: MQGVNIYNISAGTSVDLAAPVTTGDIVTFFSSALNLNAGAGNPNNTTLNLFAENGAYLLHIAFRLQENVIIFNSRQPDGPWLVEQRVSDVANQFAGIDGKAMVTVFDHGDKYQVVINEKTVIQYTKQISGLTLSLSYNATEETSIFSTVVEAVTYTGLALEHHHHHH
Q: For B1, which “glycan array binding signal (z-score)” value [1] is on record?
A: -0.105

Q: And the “glycan array binding signal (z-score)” value [2]?
A: -0.146

Q: What about the “glycan array binding signal (z-score)” value [3] of the same binder?
A: -0.119

Q: And the “glycan array binding signal (z-score)” value [4]?
A: -0.138

Q: And the “glycan array binding signal (z-score)” value [5]?
A: -0.147

Q: What about the “glycan array binding signal (z-score)” value [6] of the same binder?
A: -0.119

Q: And the “glycan array binding signal (z-score)” value [7]?
A: -0.138

Q: And the “glycan array binding signal (z-score)” value [8]?
A: -0.136

Q: And the “glycan array binding signal (z-score)” value [9]?
A: -0.152

Q: And the “glycan array binding signal (z-score)” value [10]?
A: -0.112

Q: And the “glycan array binding signal (z-score)” value [11]?
A: -0.123

Q: And the “glycan array binding signal (z-score)” value [12]?
A: 7.5

Q: And the “glycan array binding signal (z-score)” value [13]?
A: -0.141

Q: And the “glycan array binding signal (z-score)” value [14]?
A: -0.135

Q: What about the “glycan array binding signal (z-score)” value [15] of the same binder?
A: 6.91

Q: And the “glycan array binding signal (z-score)” value [16]?
A: -0.146

Q: What about the “glycan array binding signal (z-score)” value [17] of the same binder?
A: -0.149

Q: And the “glycan array binding signal (z-score)” value [18]?
A: -0.129

Q: What about the “glycan array binding signal (z-score)” value [19] of the same binder?
A: -0.159

Q: And the “glycan array binding signal (z-score)” value [20]?
A: -0.135

Q: What about the “glycan array binding signal (z-score)” value [21] of the same binder?
A: -0.162

Q: And the “glycan array binding signal (z-score)” value [22]?
A: -0.145

Q: What about the “glycan array binding signal (z-score)” value [23] of the same binder?
A: -0.142

Q: What about the “glycan array binding signal (z-score)” value [24] of the same binder?
A: -0.096

Q: And the “glycan array binding signal (z-score)” value [25]?
A: -0.099

Q: What about the “glycan array binding signal (z-score)” value [26] of the same binder?
A: -0.131

Q: What about the “glycan array binding signal (z-score)” value [27] of the same binder?
A: -0.125

Q: And the “glycan array binding signal (z-score)” value [28]?
A: -0.153

Q: What about the “glycan array binding signal (z-score)” value [29] of the same binder?
A: -0.163
